The values that follow come from PubChem BioAssay (Tox21).

The structures appear in SMILES notation. Results filed as inconclusive are left out. Where a call stands in place of a potency, no number is given. The source made the active and inactive calls. Calls follow the shape of the dose curve; as a rule, active = well fitted cell-killing curve with a large enough effect in the repeat runs; inconclusive = weak or mixed curves, or effect the other way; inactive = flat fitted curve, though single readings scatter.

The nature of assay [1]: cAMP Responsive Elements (CRE) small molecule antagonists, cell-based qHTS assay: qHTS cell viability counter screen (AID 2060913). Also: nearly all actives have a fitted effect of over 40% in size. A digest of the protocol: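 Steps: cells plated and held 18 hrs at 37 C/5% CO2; compounds and NKH477 (0.25 uM final) added; 3 hrs incubation; reporter substrate read; CellTiter-Glo added to measure cytotoxicity by luminescence.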
For orientation: Quantitative high-throughput screening tests each substance at several concentrations.

Assay [2] in a line: cAMP Responsive Elements (CRE) small molecule agonists, cell-based qHTS assay: qHTS cell viability counter screen (AID 2060914). Also: nearly all actives have a fitted effect of over 50% in size. A digest of the protocol: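 Cytotoxicity was measured as ATP luminescence (CellTiter-Glo, 30 min at room temperature) in the same wells as the CRE-bla FRET read-out. HEK293T CRE-bla cells had 3 h compound exposure at 37C/5% CO2.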

Consider `CO[Si](CCCNCCN)(OC)OC`, for which the Potency result in assay [1] and in assay [2] was “inactive” throughout.

For `CCOC(=O)c1ncn2c1CN(C)C(=O)c1cc(F)ccc1-2`, the Potency result in assay [1] and in assay [2] was “inactive” each time.

As to `c1ccc2sc(SN3CCOCC3)nc2c1`, the Potency result in assay [1] and in assay [2] was “inactive” in each case.
